Data from PubChem BioAssay (EPA / NIEHS).
Calls of active or inactive are those of the source. How the source made its calls: active means hit-call score of the fitted dose curve at least 0.9, where 1 is the maximum; inactive means score below 0.9.

Experiment: CCTE_Mundy_HCI_Cortical_Synap_Neur_Matur_BPCount: CCTE's Synaptogenesis and Neurite Maturation Assay in rat cortical cells for Branch Point Count, Mundy Lab (AID 2284211)
Description: CCTE_Mundy_HCI_Cortical_Synap&Neurite_Matur is a multiplexed, cell-based-readout assay that uses rat primary cortical cells with measurements taken at 288.33 hours after chemical dosing in a microplate: 96-well plate.CCTE_Mundy_HCI_Cortical_Synap_Neur_Matur_BPCount is one of eight components of the CCTE_Mundy_HCI_Cortical_Synap&Neurite_Matur assay. It measures synaptogenesis and neurite maturation related to number of branch points using High Content Imaging of fluorescently labelled markers.[…] Using a type of morphology reporter, loss -of-signal activity can be used to understand developmental effects.
Cells are plated onto 96 well plates and allowed 2 hr for attachment to the substrate. At days in vitro (DIV) 5, Cytosine Arabinoside (AraC) is added to arrest glial cell growth. Chemicals are dosed and a media change is performed at DIV 7 of differentiation and is continued through DIV 12 when the experiment is terminated. Cells are fixed with […] and Hoechst Dye. Cells are stained using Millipore Mouse anti-MAP2MAB3418 (1:800) and Millipore Rabbit anti-Synaptophysinsc-1750 (1:250) primary antibodies and Alexa Fluor-488 goat anti-mouse and AlexaFluor-546 goat anti-rabbit secondary antibodies to label neuronal cell nuclei, synapses and neurites. A Cellomics ArrayScan VTi HCS Reader is used for automated image acquisition and analysis of neurite outgrowth.

| SMILES | outcome | AC50 |
| --- | --- | --- |
| Nc1cc(Cl)cc(C(=O)O)c1Cl | inactive | – |
| [O-][Cl+]O | inactive | – |
| CN(C)[C@@H]1C(=O)C(C(N)=O)=C(O)[C@@]2(O)C(=O)C3=C(O)c4c(O)cccc4[C@@](C)(O)[C@H]3C[C@@H]12 | – | 0.474 µM (active) |
| COP(=S)(OC)SCN1C(=O)c2ccccc2C1=O | inactive | – |
| CC(C)(C)C(O)(CCc1ccc(Cl)cc1)Cn1cncn1 (configuration not stated) | – | 11.2 µM (active) |
| CCCCOC(=O)c1ccccc1C(=O)OCc1ccccc1 | – | 10 µM (active) |
| CNC(=O)Oc1cccc2c1OC(C)(C)C2 | inactive | – |
| OCCOCCO | inactive | – |
| ClC1=C(Cl)C2(Cl)C3C(Cl)C=CC3C1(Cl)C2(Cl)Cl (configuration not stated) | – | 13.3 µM (active) |
| CC(C)COC(=O)c1ccccc1C(=O)OCC(C)C | – | 76.7 µM (active) |
| CCC[CH2][Sn]([Cl])([CH2]CCC)[CH2]CCC | – | 0.0481 µM (active) |
| COC(=O)Nc1nc2ccccc2[nH]1 | – | 4.14 µM (active) |
